Test results: PubChem BioAssay (NCI)
About 83,000 compounds went through this panel and 20% of them were active in at least one assay; those are over-represented in the sample as a whole.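 Cell lines were cultured in 96-well plates, exposed to a single compound concentration, and assessed for percent growth 48 hours later.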 Unmarked numbers belong to inactive results. Active and inactive are the calls of the source. Rule for the calls: active = growth percent below 10; inactive = the rest.

Legend:
Assay in all cases: NCI-60 one-dose screen, 48 h (100 = growth as untreated, 0 = no growth, -100 = all killed)
Conditions in all cases: 10 µM unless noted
HCT-15 colon = tested on: HCT-15 colon
HT29 colon = tested on: HT29 colon
SNB-75 CNS = tested on: SNB-75 CNS
SNB-19 CNS = tested on: SNB-19 CNS
U251 CNS = tested on: U251 CNS
PC-3 prostate = tested on: PC-3 prostate
SK-MEL-5 melanoma = tested on: SK-MEL-5 melanoma
UACC-62 melanoma = tested on: UACC-62 melanoma
LOX IMVI melanoma = tested on: LOX IMVI melanoma
SK-MEL-28 melanoma = tested on: SK-MEL-28 melanoma

Row | Compound | growth (HCT-15 colon) | growth (HT29 colon) | growth (SNB-75 CNS) | growth (SNB-19 CNS) | growth (U251 CNS) | growth (PC-3 prostate) | growth (SK-MEL-5 melanoma) | growth (UACC-62 melanoma) | growth (LOX IMVI melanoma) | growth (SK-MEL-28 melanoma)
1 | COc1cc(-c2cc(=O)oc3cc(O)ccc23)c(OC)c2c1OCO2 | 92.4% | 102% | 84.9% | 97.4% | 94.6% | 80.6% | 90.6% | 74.3% | 93.8% | 97%
2 | CCC(C)N(CCNc1cc(OC)cc2cccnc12)CCC(C)C (stereo not given) | 76.6% | 55.6% | 100% | 96.2% | 84% | 79.3% | 95.2% | 94.2% | 86% | 99.7%
3 | COc1ccc(C(=O)c2cc(C)c(OC)c(C)c2)c(OC)c1O | 8.64% (active) | 26.6% | 57.8% | 22.2% | 14.5% | 19.5% | -34.5% (active) | 30.3% | 21.5% | –
4 | COc1ccc(CNCCN2C(=O)c3ccc4c5c(ccc(c35)C2=O)C(=O)N(CCNCc2ccc(OC)cc2)C4=O)cc1 | -68.1% (active) | -55.3% (active) | -95.7% (active) | -90.9% (active) | -91.8% (active) | -76% (active) | -99.6% (active) | -84.4% (active) | -74.7% (active) | -96.2% (active)
5 | CCNC(=S)NNC(=O)c1cc2ccc1CCc1ccc(cc1)CC2 | 96.7% | 104% | 89.8% | 100% | 101% | 91.1% | 96.7% | 93.4% | 102% | –
6 | COc1ccc(Nc2nc(N)nc3c2CCc2occc2-3)cc1 | 92% | 87% | 95% | 99.4% | 103% | 90.4% | 94.6% | 93.9% | 93.1% | 106%
7 | Cc1nn(-c2ccccc2)c(N2CCOCC2)c1/C=N/N=c1\sc2ccccc2n1C | 39.1% | 66.5% | 99.2% | 87.3% | 55.2% | 49% | 38.5% | 71.1% | 57.9% | –
8 | O=C(O)c1cn(C2CC2)c2cc(N3CCN(C(=O)C[n+]4cccc5ccccc54)CC3)c(F)cc2c1=O | 55% | 78.7% | 75.1% | 83.8% | 64.4% | 77.1% | 94.6% | 42.7% | 20.7% | –
9 | N#C/C(=C\c1ccc(Br)cc1)n1nnc2cccc(F)c21 | 1.81% (active) | 11.8% | -24.8% (active) | 25.6% | 15.6% | 29% | 1.82% (active) | 22.7% | -56.3% (active) | –
10 | O=CNc1cc(Cl)cc(Cl)c1 | 103% | 101% | 104% | 99.7% | 102% | 96.1% | 102% | 96.1% | 108% | 103%
11 | O=C1CCC(NC(=S)Nc2ccccc2)N1 (stereo not given) | 113% | 98.3% | 113% | 100% | 104% | 102% | 106% | 99.9% | 97.5% | 108%
12 | O=C1OC(=O)C2C1CC=CC2c1ccccc1 (stereo not given) | 105% | 86.3% | 83.7% | 93.7% | 87.8% | 73.1% | 98.6% | 94.4% | 71.7% | 91.8%
13 | Cc1ccc2[nH]c(=S)n(-c3ccc(S(=O)(=O)Nc4ccc(Cl)nn4)cc3)c(=O)c2c1 | 101% | 103% | 97.8% | 97.5% | 100% | 103% | 101% | 98.5% | 100% | 108%
14 | O=C1/C(=C\c2cn(Cc3ccccc3)c3ccc(Br)cc23)c2ccccc2N1c1c(Cl)cccc1Cl | 102% | 101% | 76.4% | 90.9% | 96.4% | 78% | 104% | 98.4% | 88.8% | 107%
15 | O=C(Nc1ccc(Cl)cc1)Nc1ccc(Cl)c(Cl)c1 | 3.42% (active) | 28.6% | 51.7% | 15.9% | 8.94% (active) | 9.37% (active) | 24.1% | 5.98% (active) | 7.43% (active) | 35.4%
16 | CC(=O)c1c(-c2ccc(OC(F)(F)F)cc2)nc2ccccn12 | 94.9% | 74.2% | 91.9% | 99.1% | 89.8% | 95.1% | 96.6% | 105% | 91.6% | 90%
17 | O=C(Nc1nc(-c2ccccc2Cl)cs1)c1cc(-c2ccccc2)nc2ccc(Cl)cc12 | 11.9% | 85.3% | 92.9% | 80.6% | 62.5% | 73.2% | 43.8% | 41.8% | 21.6% | 70.8%
18 | COc1ccc(C(=O)c2cc3c(N)c(C(=O)Nc4cccc(OC)c4)sc3nc2C)cc1 | 16% | 1.18% (active) | -10.6% (active) | 40.2% | 15.1% | 28.7% | 15.3% | 44.5% | 36.6% | 56.7%
19 | C=CCn1c(SCC(=O)Nc2ccc(C(=O)/C=C/c3cc(OC)c(OC)c(OC)c3)cc2)nnc1-c1cc(-c2ccc(S(C)(=O)=O)cc2)nc2ccccc12 | 69.7% | 81.3% | 55.7% | 74.1% | 88.3% | 88.8% | 82.7% | 75.5% | 67% | 108%
20 | C#CCn1cc(C=C2C(=O)NC(=S)NC2=O)c2cc(Cl)ccc21 | -23% (active) | 13.6% | 43.9% | 13.2% | 3.31% (active) | 8.39% (active) | 40.8% | 1.1% (active) | -46.1% (active) | -26.5% (active)
21 | CCOc1cc(CNc2ccc(N3CCOCC3)c(C(=O)O)c2)ccc1OC | 96.4% | 98.1% | 108% | 94.6% | 103% | 98.9% | 99.8% | 90.3% | 99.5% | 100%
22 | O=C1c2ccccc2-c2c1c1c(NCCCO)nc3ccccc3c1n2Cc1ccccc1 | 66% | 5.61% (active) | -1.82% (active) | 16.7% | 7.89% (active) | 33.8% | -82.6% (active) | 17.5% | 2.25% (active) | -3.55% (active)
23 | COc1ccc(-n2cc(-c3cc(OC)c(OC)c(OC)c3)n(C(C)=O)c2=O)cc1 | 94.9% | 108% | 69.5% | 86.1% | 88.2% | 94% | 6.54% (active) | 84.1% | 94% | 115%
24 | CC1(C)CN(Cc2ccccc2)CCN1Cc1ccccc1 | 104% | 96.2% | 121% | 98.1% | 92.3% | 95.4% | 97.8% | 97.9% | 98.6% | 111%
25 | CC1(C)CC[C@]2(C(=O)NCC#CCN3CCOCC3)CC[C@]3(C)C(=CC[C@@H]4[C@@]5(C)Cc6c([nH]c7ccccc67)C(C)(C)[C@@H]5CC[C@]43C)[C@@H]2C1 | 93.5% | 83.5% | 98.2% | 93.1% | 87.9% | 58.6% | 88.8% | 49.3% | 94.6% | 67.7%
26 | COc1ccc(C(=O)c2cc(C)c(OC)c(C)c2)c(OC)c1N(C(=O)C(Cl)Cl)C(=O)C(Cl)Cl | 7.03% (active) | 1.22% (active) | 56.4% | 26.4% | 19.2% | 18.1% | 0.812% (active) | 38.8% | 20.3% | 49.8%
27 | Cc1nc2sc(C(=O)Nc3cccc(Br)c3)c(N)c2cc1C(=O)c1ccc(C(F)(F)F)cc1 | 88.1% | 90.3% | 55% | 82.3% | 58.7% | 70.2% | 91% | 82.7% | 73.3% | 92.1%
